Values joined by “and” are separate entries in the source; they are usually repeats but may differ in a detail not shown here. Equal entries are not always repeated. Records with an inconclusive call do not appear. Where a structure was tested more than once in an assay, its records may differ in their call. Active and inactive are the calls of the source. Unless noted, calls come from the whole dose curve; as a rule, active = well fitted curve in the direction sought with a large enough effect in the repeat runs; inconclusive = weak or mixed curves; inactive = no such curve, though single readings can be large; an effect the other way counts as inactive or inconclusive.

In PubChem BioAssay (Tox21) one finds Potency, outcome and activity change, positive = activation data, which are given here for eight compounds.

Assay [1] is described as follows: qHTS assay to identify small molecule antagonists of the constitutive androstane receptor (CAR) signaling pathway - cell viability counter screen (AID 1224837). Note: nearly all actives have a fitted effect of over 45% in size. The method in brief: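 Using CellTiter-Fluor, viability is scored in HepG2 cells stably carrying hCAR and a 2.2kb CYP2B6 reporter after 23 hr compound exposure across 15 concentrations, with CITCO present at 50 nM.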
A general note: qHTS replaces the single test concentration by a dilution series.

In assay [2] the target is Nuclear receptor subfamily 1 group I member 3 (Homo sapiens) (UniProt Q14994). In words: qHTS assay to identify small molecule antagonists of the constitutive androstane receptor (CAR) signaling pathway (AID 1224838).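 Note: HepG2 cells stably expressing hCAR with CYP2B6 luciferase reporter stimulated by CITCO; nearly all actives have a fitted effect of over 40% in size.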 The essentials: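 Reporter luminescence was quantified after 24 h exposure of hCAR/CYP2B6-2.2kb double-stable HepG2 cells to compounds at 15 concentrations in the presence of 50 nM CITCO final.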
Nuclear receptor subfamily 1 group I member 3 (Homo sapiens), sequence (Q14994 whole entry, looked up): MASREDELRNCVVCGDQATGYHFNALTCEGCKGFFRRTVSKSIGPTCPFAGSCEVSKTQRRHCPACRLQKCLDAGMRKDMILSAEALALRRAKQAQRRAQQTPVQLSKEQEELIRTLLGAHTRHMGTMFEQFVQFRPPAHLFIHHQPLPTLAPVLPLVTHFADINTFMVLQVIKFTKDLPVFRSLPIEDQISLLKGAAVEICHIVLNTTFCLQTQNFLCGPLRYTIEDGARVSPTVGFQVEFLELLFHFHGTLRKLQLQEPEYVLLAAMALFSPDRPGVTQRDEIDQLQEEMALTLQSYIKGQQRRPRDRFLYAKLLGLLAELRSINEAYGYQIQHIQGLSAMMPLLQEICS

For assay [3] the target is unchanged. As to the kind of experiment: qHTS assay to identify small molecule agonists of the constitutive androstane receptor (CAR) signaling pathway (AID 1224839). Note: nearly all actives have a fitted effect of over 15% in size. Note: potency is the fitted concentration of half-maximal effect. The method in brief:
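Luminescence read-out (ONE-Glo, 30 min, room temperature) from double-stable HepG2-CYP2B6-hCAR cells exposed 24 h to 15-point compound series in presence of 0.75 uM PK11195 final.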

Assay [4] is described as follows: qHTS assay to identify small molecule antagonists of the estrogen related receptor signaling pathway with the pleiotropic PPARgamma coactivator (PGC) from Tox21 10K library - cell viability counter screen (AID 1224840; active = well fitted cell-killing curve with a large enough effect in the repeat runs, not every such curve was filed as active; note: nearly all actives have a fitted effect of over 40% in size). The method in brief: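 Here the PGC/ERR cells serve as a cytotoxicity control: they are exposed to compounds for 17.5 hours at 37 C, and live-cell signal is quantified using CellTiter-Fluor fluorescence.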

Assay [5] is described as follows: qHTS assay to identify small molecule agonists of the hypoxia (HIF-1) signaling pathway - cell viability counter screen (AID 1224844; calls by dose curve; note: nearly all actives have a fitted effect of over 50% in size). The essentials: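 Multiplexed with the HRE beta-lactamase assay, this viability read used CellTiter-Glo luminescence (30 min, RT) on HRE-bla ME-180 cells treated 17 hrs with compounds in 0.5% dialyzed FBS medium.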
A short description of assay [6]: qHTS assay to identify small molecule agonists of H2AX (AID 1224845; active = well fitted activation curve with a large enough effect in the signal ratio in the repeat runs, not every such curve was filed as active; the % refers to the signal ratio). The method in brief: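 Wild-type CHO-K1 cells, plated overnight, exposed 3hr at 37C to 15 concentrations (0.76% DMSO final). Lysed, then HTRF anti-pH2AX (S139) cryptate and anti-H2AX-d2 antibodies, 24 hr room temperature; 665/620 nm emission read.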
Assay [7] is described as follows: qHTS assay to identify small molecule agonists of the hypoxia (HIF-1) signaling pathway (AID 1224846; active = well fitted activation curve with a large enough effect in the signal ratio in the repeat runs, not every such curve was filed as active; the % refers to the signal ratio). The essentials:
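Hypoxia-pathway activation was scored as increased beta-lactamase from an HRE-controlled reporter in ME-180 cells; plated at 2,000 cells per well with 0.5% dialyzed FBS, they were exposed 17 hrs to compounds and then given CCF4-AM.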

The nature of assay [8]: qHTS RealTime-Glo MT Cell Viability Assay in HepG2 cells - 24 hour (AID 1224867). Note: nearly all actives have a fitted effect of over 50% in size. The essentials:
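HepG2 cells (600/well) were dispensed with RealTime-Glo reagents, incubated 5 h at 37 °C, then treated with compounds in DMSO for up to 40 h. Nonlytic NanoLuc luminescence reflecting viable cells was read at each stated time point.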

Assay [9] is described as follows: qHTS RealTime-Glo MT Cell Viability Assay in HEK293 cells - 32 hour (AID 1224868). Note: nearly all actives have a fitted effect of over 50% in size. Note: potency is the fitted concentration of half-maximal effect. The essentials:
(§1)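 HEK293 cells seeded with NanoLuc/prosubstrate reagent, rested 5 h at 37 C, then dosed and kept at 37 C up to 40 h. Nonlytic real-time luminescence from viable cells read at 0, 8, 16, 24, 32 and 40 h.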

Assay [10] is described as follows: A CellTox Green Cytotoxicity Assay to monitor cytotoxicity in HEK293 cells - 0 hour (AID 1224869). Note: nearly all actives have a fitted effect of over 50% in size. The essentials: (§2)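 Seeding of HEK293 cells together with cytotoxicity dye preceded a 5 h incubation at 37 C/5% CO2. Test compounds in DMSO were then added and fluorescence monitored across 40 h.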
A short description of assay [11]: qHTS RealTime-Glo MT Cell Viability Assay in HepG2 cells - 40 hour (AID 1224870). Note: nearly all actives have a fitted effect of over 50% in size. The essentials: (§3)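 HepG2 cells (600/well) mixed with RealTime-Glo MT reagent, settled 5 h at 37 C/5% CO2 before compound addition. Nonlytic NanoLuc luminescence from viable-cell prosubstrate reduction read repeatedly during 40 h treatment at 37 C.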
Assay [12] can be described thus: A CellTox Green Cytotoxicity Assay to monitor cytotoxicity in HEK293 cells - 40 hour (AID 1224871). Note: nearly all actives have a fitted effect of over 45% in size. The method in brief: as §2
The nature of assay [13]: qHTS RealTime-Glo MT Cell Viability Assay in HEK293 cells - 16 hour (AID 1224872). The method in brief:
as §1

Assay [14] can be described thus: qHTS RealTime-Glo MT Cell Viability Assay in HepG2 cells - 8 hour (AID 1224873). Note: nearly all actives have a fitted effect of over 55% in size. The method in brief:
as §3

Assay [15] addresses Thyrotropin receptor (Homo sapiens) (UniProt P16473). As to the kind of experiment: qHTS assay to identify small molecule agonists of the thyroid stimulating hormone receptor (TSHR) signaling pathway (AID 1224843; calls by dose curve; note: nearly all actives have a fitted effect of over 45% in size). The essentials: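 TSHR-HEK293 cells in agonist mode, 30 min room-temperature step, then cAMP measured by competitive HTRF (cAMP-d2 with anti-cAMP cryptate) after 1 h at room temperature. Tested at 15 concentrations in triplicate.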

Assay [16] in a line: qHTS assay to identify small molecule agonists of H2AX - cell viability counter screen (AID 1224847; calls by dose curve; note: top concentration of the series differs between compounds; nearly all actives have a fitted effect of over 30% in size). The method in brief: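 CHO-K1 wt, 1000 cells/well, o/n 37C; cpds 15 conc, 3 h 37C, 0.76% DMSO; CellTiter-Glo, 30 min RT, luminescence.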
Assay [17] can be described thus: qHTS assay to identify small molecule antagonists of the estrogen related receptor signaling pathway with the pleiotropic PPARgamma coactivator (PGC) from Tox21 10K library (AID 1224841; call rule not given here). The essentials:
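Each well held 2,000 PGC/ERR cells, pre-incubated six hours (37 C, 5% CO2). Test substances in DMSO were added by pin tool and left for 18 h at 37 C before luciferase detection by One-Glo.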

Assay [18] in a line: qHTS assay to identify small molecule agonists of the estrogen related receptor signaling pathway with the pleiotropic PPARgamma coactivator (PGC) from Tox21 10K library (AID 1224842). Note: nearly all actives have a fitted effect of over 15% in size. The method in brief:
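PGC/ERR reporter cell line, 2,000 cells per well, incubated 6 h at 37 C before 23 nL compound in DMSO was added. After 18 h at 37 C, One-Glo luminescence read following 30 min at room temperature.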

Assay [19] in a line: qHTS assay to identify small molecule antagonists of the estrogen related receptor (ERR) signaling pathway from Tox21 library (AID 1224848). Note: nearly all actives have a fitted effect of over 50% in size. The method in brief:
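ERR reporter cell line (from NTP) seeded 2,000 cells/well, rested 6 h at 37 C/5% CO2, then pin-dosed with compounds in DMSO. After 18 h at 37 C, ONE-Glo added; luminescence read after 30 min at room temperature.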

Assay [20] in a line: qHTS assay to identify small molecule agonists of the estrogen related receptor (ERR) signaling pathway from Tox21 library (AID 1224849; calls by dose curve; note: nearly all actives have a fitted effect of over 15% in size). As to conditions: ERR reporter cell line, ONE-Glo luciferase, 18 h. The method in brief: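 Six hours post-seeding at 37 C/5% CO2, ERR cells receive DMSO-solubilised compounds; after 18 h at 37 C, ONE-Glo reagent is applied and luminescence recorded.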
% is set by controls: 0 for no effect and ±100 for the full control effect.

Thyrotropin receptor (Homo sapiens), sequence (P16473 whole entry, looked up): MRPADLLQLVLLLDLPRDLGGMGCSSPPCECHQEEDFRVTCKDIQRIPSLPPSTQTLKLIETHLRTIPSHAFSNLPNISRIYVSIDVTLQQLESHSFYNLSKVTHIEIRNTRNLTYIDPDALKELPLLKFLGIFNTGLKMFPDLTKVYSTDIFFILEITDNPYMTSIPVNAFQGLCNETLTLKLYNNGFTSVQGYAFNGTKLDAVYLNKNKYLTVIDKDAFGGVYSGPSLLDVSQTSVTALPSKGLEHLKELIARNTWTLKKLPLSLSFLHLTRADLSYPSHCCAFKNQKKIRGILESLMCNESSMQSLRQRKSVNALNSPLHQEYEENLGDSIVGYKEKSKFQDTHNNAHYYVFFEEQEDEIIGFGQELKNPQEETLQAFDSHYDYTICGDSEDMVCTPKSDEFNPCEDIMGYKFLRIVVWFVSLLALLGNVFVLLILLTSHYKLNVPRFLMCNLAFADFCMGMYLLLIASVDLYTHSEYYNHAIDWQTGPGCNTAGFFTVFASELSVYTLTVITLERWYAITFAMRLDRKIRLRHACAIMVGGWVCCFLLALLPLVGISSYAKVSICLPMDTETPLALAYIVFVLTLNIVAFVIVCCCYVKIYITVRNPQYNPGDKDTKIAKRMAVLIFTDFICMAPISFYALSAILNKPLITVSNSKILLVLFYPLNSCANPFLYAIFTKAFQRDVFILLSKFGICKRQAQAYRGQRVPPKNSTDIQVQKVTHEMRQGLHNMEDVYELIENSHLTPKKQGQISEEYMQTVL

Take `COP(N)(=O)SC` (centres undefined): the Potency result in [1], in [2], in assay [3], in [4], in assay [5] and in [6] was “inactive” each time. In addition, the Potency entry in assay [9], in [10] and in assay [12] was “inactive” throughout. Further, the compound was called inactive in assay [7], in assay [8], in assay [11], in assay [13] and in assay [14].

With `CCCCN(CC)C(=O)SCCC`, the Potency entry in assay [1], in assay [2], in [3], in [4], in assay [15] and in assay [5] was “inactive” in each case. Moreover, the Potency result in [6], in assay [16], in assay [10] and in [12] was “inactive” throughout. For the same compound, the outcome in [7], in [8], in assay [13] and in [14] was inactive. The Potency entry in assay [9] is “inactive and 19.5 µM (active)”.

In the case of `Cc1cc(Cl)ccc1O`, the Potency entry in [1], in assay [2], in [3], in assay [4], in assay [15] and in assay [5] was “inactive” in each case. The Potency result in assay [6], in [9], in assay [10] and in assay [12] was “inactive” in each case. Further, the call in [7], in [8], in [11], in assay [13] and in assay [14] was inactive.

As to `CC(C)(C)OOC(C)(C)C`, the Potency result in assay [1], in [2], in assay [3], in [4], in [17] and in assay [15] was “inactive” in each case. In addition, the Potency entry in assay [5], in [6], in assay [16], in assay [19], in assay [9] and in assay [10] was “inactive” each time. Also, the Potency result in assay [12] was “inactive”. The call in assay [18], in [7], in [8], in assay [13] and in assay [14] was inactive. Further, the activity change, positive = activation was 6.85% (inactive) in [20] (at 42.5 µM (top of the series)) and -1.09% (inactive) in assay [20] (at 92.4 µM (top of the series)).

With `COC(=O)NC(=S)Nc1ccccc1NC(=S)NC(=O)OC`, the Potency entry in assay [1], in assay [2], in assay [3], in assay [4], in [15] and in assay [5] was “inactive” in each case. In addition, the Potency entry in assay [6], in assay [16], in [9], in assay [10] and in [12] was “inactive” throughout. Also, the outcome in [7], in assay [8], in [11], in [13] and in assay [14] was inactive.

Take `CCOC(=O)c1ccccc1C(=O)OCC`: the Potency entry in assay [1], in assay [2], in assay [3], in assay [4], in [17] and in assay [5] was “inactive” throughout. Further, the Potency entry in assay [6], in assay [16], in assay [19], in assay [9], in assay [10] and in assay [12] was “inactive” each time. For the same compound, the outcome in assay [18], in assay [7], in [8], in [11], in [13] and in assay [14] was inactive. Further, the activity change, positive = activation in assay [20] (at 92.4 µM (top of the series)) was 2.2% (inactive) and 2.35% (inactive).

Turning to `CCNc1nc(NC(C)C)nc(SC)n1`, the Potency entry in [1], in assay [2], in [4], in [15], in [5] and in [6] was “inactive” in each case. For the same compound, the Potency result in assay [16], in assay [9], in assay [10] and in [12] was “inactive” in each case. In addition, the Potency in assay [3] was 48.6 µM (active). The outcome in [7], in [8], in [13] and in assay [14] was inactive.

Consider `CC(C)C#N`, for which the Potency entry in [1], in assay [2], in assay [3], in [4], in assay [15] and in assay [5] was “inactive” each time. Further, the Potency entry in assay [6], in assay [9], in [10] and in assay [12] was “inactive” each time. Moreover, the result in assay [7], in assay [8], in assay [11], in [13] and in assay [14] was inactive.
